From PubChem
T cruzi growth-1 = T. cruzi intracellular proliferation inhibitors, primary screen, cell-based, beta-gal Tulahuen parasites, NIH3T3 host, luminescence. 5.9% of 77,000 active. AID 624255, 2012. T. cruzi beta-gal in NIH3T3, GalScreen luminescence, 90 h. inhibition, % at 8.34 µM;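 active = mean inhibition above about 93%, with at least 55% of replicates each passing it, limit read from the data, passing the limit was not always enough; inconclusive = only one of those two conditions holds; inactive = neither condition holds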
C diff HTS = C. difficile growth inhibitors, primary screen, HTS. Clostridium difficile clinical isolate growth, OD600, 24 h; active compounds read low. growth activity, negative = inhibition, % at 16 µg/mL (by protocol). 0.25% of 86,000 active. AID 1259249, 2017;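 active = mean growth activity at or below -80% and every replicate also at or below -80%; inconclusive = mean at or below -80% but some replicate above -80%; inactive = mean growth activity above -80%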
Pf Dd2 inh = P. falciparum Dd2 growth inhibitors, primary screen, SYBR Green fluorescence, single dose replicates; 72 h; active compounds read low; activity change, % at 10 µM; 2.3% of 94,000 active; AID 1159554, 2015; in the data active = activity change below about -80%; inconclusive = no clear call, values can overlap the other calls
T cruzi growth-2 = T. cruzi intracellular proliferation inhibitors, confirmation, cell-based, NIH3T3 host, beta-gal parasite, luminescence, cherry-pick; shares compounds with T cruzi growth-1; 72% of 5,600 active; inhibition, % at 8.35 µM; T. cruzi beta-gal in NIH3T3, GalScreen luminescence, 90 h;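 active = mean replicate inhibition above about 95% and at least 55% of replicates individually reaching it, limit read from the data; inconclusive = only one of the two criteria is met; inactive = neither criterion is met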
T cruzi growth-3 = inhibitors of intracellular T. cruzi replication, confirmation, NIH3T3 host cells, beta-gal parasites, cherry-pick, set 2. shares compounds with T cruzi growth-1. T. cruzi beta-gal in NIH3T3, GalScreen luminescence, 90 h. inhibition, % at 2.09 µM. 21% of 5,600 active;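 active = mean inhibition above about 95%, with at least 55% of replicates also reaching it, limit read from the data; inconclusive = meets just one of the two conditions; inactive = meets neither condition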
NIH3T3 tox = cytotoxicity in mouse NIH/3T3 fibroblasts, confirmation, cytotoxicity control for T. cruzi proliferation inhibitor project, cell-based, cherry-pick, single point | shares compounds with T cruzi growth-1 | NIH/3T3 viability, CellTiter-Glo ATP luminescence, 90 h | cytotoxicity (signal decrease), % at 8.35 µM | 14% of 5,600 active | AID 651742, 2012;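 active = mean signal decrease across replicates above about 35% based on untreated-well scatter, with enough replicates individually passing, limit read from the data; inconclusive = no rule stated though some were filed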
NIH3T3 tox 2 = NIH/3T3 fibroblast cytotoxicity, confirmation, cytotoxicity control, cell-based, cherry-pick, single point, set 2 | shares compounds with T cruzi growth-1 | NIH/3T3 viability, CellTiter-Glo ATP luminescence, 90 h | inhibition, % at 24.9 µM | 56% of 5,600 active | AID 651744, 2012;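 active = mean loss of cell viability signal at or above a set limit, and enough replicates individually reaching it; inconclusive = meets only the mean limit or only the replicate share; inactive = meets neither condition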
A number is an active result; - = inactive; ? = inconclusive; . = no result shown. Rows were chosen to be rich in hits. Some 6.7% of all compounds tested hit in one or more screens of this group.

SMILES	T cruzi growth-1	C diff HTS	Pf Dd2 inh	T cruzi growth-2	T cruzi growth-3	NIH3T3 tox	NIH3T3 tox 2
COc1ccc(S(=O)(=O)Nc2ccc3c(c2)C(=O)N([C@H](C)CO)C[C@@H](C)[C@H](CN(C)C(=O)Nc2ccc(C(F)(F)F)cc2)OCCCC[C@H](C)O3)cc1	-	-	-	.	.	.	.
C[C@H](CO)N1C[C@H](C)[C@@H](CN(C)C(=O)Nc2ccc(F)cc2)Oc2cc(-c3ccc(F)cc3)ccc2S1(=O)=O	117.8	.	-	96.4	-	44.2	45.5
CN1c2ccc(Br)cc2[C@@H]2[C@@H](CCN2S(=O)(=O)c2cccc(F)c2)[C@@H]1CO	?	-	-	-	-	48	41
O=C(C[C@H]1CC[C@@H]2[C@H](COC[C@@H](O)CN2Cc2ccccc2)O1)NCCc1ccccc1	-	-	-	.	.	.	.
O=C(NCC[C@H]1CC[C@H](NS(=O)(=O)Cc2ccccc2)[C@@H](CO)O1)C1CCC1	-	.	-	.	.	.	.
CO[C@@H]1CN(C)C(=O)c2cc(NC(=O)c3ccccc3F)ccc2OC[C@H](C)N(C)C[C@H]1C	-	.	-	.	.	.	.
COc1ccc(-c2ccc3c(c2)[C@@H]2[C@@H](CCN2S(=O)(=O)C2=NC(C)C=N2)[C@@H](CO)N3C)cc1 (stereo partly drawn)	?	-	-	102.8	-	-	-
CN1C(=O)c2cc(NC(=O)Cc3cccs3)ccc2OC[C@@H]2O[C@@H](CC(=O)NCc3ccc(-c4ccccc4)cc3)CC[C@H]21	-	-	-	.	.	.	.
C[C@H]1CN([C@@H](C)CO)C(=O)c2cc(NC(=O)CCCN(C)C)ccc2O[C@H]1CN(C)Cc1ccc(-c2ccccc2)cc1	.	-	-	.	.	.	.
COCCNC(=O)C[C@H]1CC[C@H]2[C@H](COc3ccc(NC(=O)C4CCCC4)cc3C(=O)N2C)O1	-	-	-	.	.	.	.
CCc1cnc(N2[C@H](C#N)[C@@H](c3ccc(-c4cccc(F)c4)cc3)[C@H]2CO)s1	109	-	-	110	-	-	-
Cc1cccc(S(=O)(=O)N2CCCCN3[C@H](CO)[C@@H](c4ccc(-c5ccccc5)cc4)[C@@H]3C2)c1	105	-	-	99	-	-	-
Cc1noc(C)c1NC(=O)N(C)C[C@@H]1Oc2c(NS(=O)(=O)c3cccs3)cccc2C(=O)N([C@H](C)CO)C[C@H]1C	-	.	-	.	.	.	.
C[C@H](CO)N1C[C@H](C)[C@@H](CN(C)Cc2ccc(Cl)c(Cl)c2)Oc2ccc(NC(=O)C3CC3)cc2CC1=O	115.2	-	-	104.9	-	-	-
C[C@@H]1CN([C@H](C)CO)C(=O)c2cccc(NC(=O)C3CCOCC3)c2O[C@@H]1CN(C)C(=O)Nc1ccc(F)cc1	-	-	-	.	.	.	.
O=C(C[C@H]1C[C@H]2c3cc(NS(=O)(=O)c4ccc(F)cc4)ccc3O[C@H]2[C@@H](CO)O1)NCc1ccncc1	-	-	-	.	.	.	.
CC(C)NC[C@H]1[C@@H](c2ccc(-c3cccc(F)c3)cc2)[C@@H](CO)N1CC1CC1	109	-	-	-	-	-	105
OC[C@H]1[C@@H](c2ccc(C#Cc3ccccc3F)cc2)[C@H]2CN(Cc3cncnc3)CCCCN21	-	-	-	.	.	.	.
C[C@@H]1CN([C@H](C)CO)C(=O)c2c(c3ccccc3n2C)-c2ccccc2CO[C@@H]1CN(C)Cc1ccc(C(F)(F)F)cc1	.	-	-	.	.	.	.
CC(=O)N1CCCCN2[C@H](CO)[C@H](c3ccc(-c4ccc(F)cc4)cc3)[C@H]2C1	-	-	-	.	.	.	.
O=S(=O)(c1ccccc1F)N1CCCCN2[C@H](CO)[C@H](c3ccc(-c4cccnc4)cc3)[C@H]2C1	?	-	-	-	-	-	?
CCCNC(=O)N(C)C[C@H]1Oc2cc(C3=CCCC3)ccc2S(=O)(=O)N([C@@H](C)CO)C[C@H]1C	.	-	-	.	.	.	.
C[C@H](CO)N1C[C@H](C)[C@@H](CN(C)Cc2ccc(Oc3ccccc3)cc2)Oc2c(NC(=O)c3ccc(-c4nccs4)cc3)cccc2C1=O	?	.	-	100	112	-	-
C[C@@H]1CN([C@H](C)CO)S(=O)(=O)c2ccc(C#CCC3CCCC3)cc2O[C@@H]1CN(C)C(=O)CC1CC1	112	-	-	96	-	-	105
C[C@@H]1CN([C@H](C)CO)S(=O)(=O)c2ccc(-c3cccc(F)c3)cc2O[C@@H]1CN(C)S(=O)(=O)c1ccccc1	114.5	-	-	97.4	-	-	54.0
SMILES	T cruzi growth-1	C diff HTS	Pf Dd2 inh	T cruzi growth-2	T cruzi growth-3	NIH3T3 tox	NIH3T3 tox 2
CN(C)c1ccc2c(c1)[C@H]1C[C@@H](CC(=O)N3CCc4ccccc4C3)O[C@@H](CO)[C@H]1O2	-	-	-	.	.	.	.
COc1ccc(CN(C)C[C@@H]2OCCCC[C@@H](C)Oc3ccc(NS(=O)(=O)c4ccc(Cl)cc4)cc3C(=O)N([C@H](C)CO)C[C@H]2C)cc1	?	-	-	105	-	-	103
C[C@@H]1CN([C@H](C)CO)S(=O)(=O)c2ccc(C#Cc3ccc(F)cc3)cc2O[C@H]1CN(C)C(=O)NC1CCCCC1	-	-	-	.	.	.	.
C[C@H]1CN([C@@H](C)CO)C(=O)c2cc(NC(=O)Nc3cccc4ccccc34)ccc2O[C@H]1CN(C)Cc1ccccc1	-	-	-	.	.	.	.
Cc1ccccc1S(=O)(=O)N1CCCCN2[C@H](CO)[C@H](c3ccc(-c4ccccc4)cc3)[C@@H]2C1	-	-	-	.	.	.	.
CC(C)NC(=O)N(C)C[C@H]1Oc2ccc(NC(=O)Cn3cnnn3)cc2C(=O)N([C@@H](C)CO)C[C@H]1C	-	.	-	.	.	.	.
C[C@@H]1CN([C@@H](C)CO)S(=O)(=O)c2ccc(C3=CCCC3)cc2O[C@H]1CN(C)Cc1cccnc1	?	-	-	105	99	47	46
C/C=C/c1ccc([C@H]2[C@@H](CO)N(C(=O)CN(C)C)C23CN(C(=O)C2CCCCC2)C3)cc1	.	-	-	.	.	.	.
C[C@H]1CN([C@@H](C)CO)S(=O)(=O)c2ccc(C#CC3CC3)cc2O[C@@H]1CN(C)Cc1cccc(F)c1	.	-	-	.	.	.	.
C[C@H](CO)N1C[C@H](C)[C@H](CN(C)C(=O)Cc2ccncc2)Oc2cc(C3=CCCC3)ccc2S1(=O)=O	-	-	-	.	.	.	.
C[C@@H]1CN([C@@H](C)CO)C(=O)c2cccc(NC(=O)Nc3ccc(C(F)(F)F)cc3)c2O[C@H]1CN(C)C(=O)Nc1ccc(C(F)(F)F)cc1	-	-	-	.	.	.	.
